Measured values from publication PMC5540273 (PLoS ONE, 2017).
Like-named read-outs stand apart in the source and are kept apart here.

Experiments:
DMPK = conditions: concentration: 1 μM, replicates: in singlicate; n = 1
DRAK1 = test system: T1, DRAK1; conditions: concentration: 1 μM, replicates: in singlicate; n = 1
T1 construct: gene STK17A

DRAK2 = test system: T2, DRAK2; conditions: concentration: 1 μM, replicates: in singlicate; n = 1
T2 construct: gene STK17B

DYRK1A = conditions: concentration: 1 μM, replicates: in singlicate; n = 1
DYRK1B = conditions: n = 1
DYRK2 = conditions: concentration: 1 μM, replicates: in singlicate; n = 1
EGFR = conditions: concentration: 1 μM, replicates: in singlicate; n = 1
EIF2AK1 = conditions: concentration: 1 μM, replicates: in singlicate; n = 1
EPHA1 = conditions: concentration: 1 μM, replicates: in singlicate; n = 1
EPHA2 = conditions: concentration: 1 μM, replicates: in singlicate; n = 1
[1] = concentration: 1 μM, replicates: in singlicate
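Also: KINOMEscan kinase panel screen.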

Row | SMILES | %Inh (DMPK) | %Inh (DRAK1) | %Inh (DRAK2) | %Inh (DYRK1A) | %Inh (DYRK1B; [1]) | %Inh (DYRK2) | %Inh (EGFR) | %Inh (EIF2AK1) | %Inh (EPHA1) | %Inh (EPHA2) | %Inh (DYRK1B; 1 µM)
1 | O=C(Nc1cccc(-c2nn3ncccc3c2-c2ccnc(Nc3cccc(C(F)(F)F)c3)n2)c1)c1c(F)cccc1F [GSK299495] | 0% | 4% | 0% | 14% | 0% | 0% | 99.1% | 18% | 41% | 0% | 
2 | COc1ccc(COc2cc(-n3cnc4ccccc43)sc2C(N)=O)cc1 [GSK1024304] | 29% | 16% | 0% | 16% | 12% | 12% | 4% | 0% | 0% | 0% | 
3 | NCC(NC(=O)c1cc(-c2cn[nH]c2)c(-c2ccnc3[nH]ccc23)s1)c1ccccc1.O=C(O)C(F)(F)F.O=C(O)C(F)(F)F (centres unmarked) [GSK1325775] | 95.8% | 90.6% | 0% | 44% | 35% | 79% | 4% | 0% | 13% | 0% | 
4 | Fc1ccc(-c2ncn(CCCN3CCOCC3)c2-c2cccnc2)cc1 [SB-211743] | 24% | 0% | 0% | 3% | 0% | 24% | 0% | 0% | 0% | 0% | 
5 | Cc1ccc(C(=O)NCC(N)=O)cc1-n1c(C)cc(OCc2ccc(F)cc2F)c(Br)c1=O | 0% | 0% | 5% | 0% | 0% | 0% | 11% | 0% | 25% | 40% | 
6 | O=c1cc(N2CCOCC2)nc2n(Cc3cccc(Cl)c3Cl)c(C3CC3)nn12 [GSK2358994] | 0% | 11% | 9% | 2% |  | 1% | 0% | 0% | 7% | 0% | 0%
7 | Cc1ccc(NC(=O)c2ccnc(N3CCN(C)CC3)c2)cc1-c1ccc(C(=O)NCC2CC2)cc1 [GW775604] | 7% | 0% | 0% | 0% | 0% | 0% | 0% | 0% | 0% | 0% | 
8 | CN(C(=O)c1ccc(-c2cc(-c3c[nH]nc3-c3ccccn3)ccn2)cc1)C1CCOCC1 [GW810083] | 0% | 1% | 2% | 0% | 9% | 9% | 0% | 0% | 0% | 0% | 
9 | O=C(NCCNc1ccnc(Nc2ccc(F)cc2)n1)c1cc2ccccc2s1 [GSK1379874] | 0% | 8% | 33% | 2% | 17% | 15% | 23% | 0% | 10% | 30% | 
10 | Cl.Nc1ncnc2occ(-c3ccc(NC(=O)Nc4cc(C(F)(F)F)ccc4F)cc3)c12 [SB-707548] | 0% | 0% | 0% | 0% | 0% | 14% | 30% | 0% | 79% | 97.5% | 
11 | Cc1nnc(-c2ccc3ncc(-c4ccc(S(C)=O)cc4)n3c2)o1 (centres unmarked) | 1% | 0% | 7% | 16% | 66% | 6% | 9% | 6% | 0% | 0% | 
12 | Cc1c(Cn2c(C)nn3c(=O)cc(N4CCOC(C)C4)nc23)cccc1C(F)(F)F (centres unmarked) [GSK2344444] | 0% | 1% | 0% | 7% | 0% | 24% | 34% | 0% | 0% | 5% | 
13 | CN1c2ccc(CNc3ccc(F)cc3)cc2-c2c(cnn2C)S1(=O)=O | 1% | 0% | 0% | 0% | 0% | 0% | 0% | 0% | 0% | 9% | 
14 | CC(=O)Nc1ccc(COc2ccc(Nc3ccnc4cc(-c5ccccn5)ccc34)cc2)cc1.Cl [GW440148] | 0% | 1% | 21% | 4% | 33% | 11% | 23% | 0% | 11% | 0% | 
15 | NS(=O)(=O)CCc1cccc(Nc2nccc(-c3c(-c4cccc(NC(=O)c5c(F)cccc5F)c4)nn4ccccc34)n2)c1 [GSK336735] | 11% | 4% | 12% | 20% | 0% | 12% | 100% | 0% | 69% | 71% | 
16 | Cn1cc(-c2ccc3c(c2)CCN3C(=O)Cc2ccccc2Cl)c2c(N)ncnc21 [GSK2608885] | 0% | 0% | 0% | 7% | 12% | 29% | 100% | 6% | 88% | 77% | 
17 | Fc1ccc(-c2nn3c(OCC(F)(F)F)cccc3c2-c2ccncc2)cc1 [GW514784] | 0% | 18% | 0% | 3% | 0% | 10% | 20% | 0% | 8% | 7% | 
